Key:
Plasmodium falciparum [1] = assay: GSK_TCMDC: Inhibition of Plasmodium falciparum 3D7 in whole red blood cells, using parasite LDH activity as an index of growth. Test compounds present at 2uM; type: functional
Plasmodium falciparum [2] = assay: GSK_TCMDC: Inhibition of Plasmodium falciparum Dd2 in whole red blood cells, using parasite LDH activity as an index of growth. Test compounds present at 2uM; type: functional

| Compound | Inhibition (Plasmodium falciparum [1]) [%] | Inhibition (Plasmodium falciparum [2]) [%] |
| --- | --- | --- |
| CC(C)CNc1nc(N)nc2ccc3c(ccn3CC(C)C)c12 | 99 | 51 |
| COc1ccc2nc3cc(Cl)ccc3c(Nc3ccc(Oc4ccc(Nc5c6ccc(Cl)cc6nc6ccc(OC)cc56)cc4)cc3)c2c1.Cl | 86 | 93 |
| Cc1nc(C)c(-c2ccc(Oc3ccc(Cl)c(Cl)c3)cc2)c(O)c1Cl | 100 | 97 |
| CC(=O)Oc1c(Cl)c(C)nc(C)c1-c1ccc(Oc2ccc(OC(F)(F)F)cc2)cc1 | 97 | 98 |
| Nc1nc(Cc2ccc(Cl)cc2)nc(Cc2ccc(Cl)cc2)n1 | 85 | 0 |
| CC1CCNc2ccc(Cc3cnc(N)nc3N)cc21.Cl (centres undefined) | 82 | 0 |
| CCCc1cc(OC)c(CC2c3cc(O)c(Cl)cc3C(c3ccccc3)CN2C)cc1OC.Cl (centres undefined) | 100 | 100 |
| Cc1nc(C)c(-c2ccc(S(=O)(=O)c3ccc(Cl)cc3)cc2)c(O)c1Br | 97 | 97 |
| CCN1C(=O)C(=NN=C(S)N2CCCC2)c2ccccc21 | 91 | 9 |
| Cc1nc(C)c(-c2ccc(Oc3ccc(Cl)cc3)cc2)c(O)c1I | 88 | 49 |
| Cc1nc(C)c(-c2ccc(Cl)cc2)c(O)c1I | 93 | 96 |
| CCOC(=O)c1c(-c2ccccc2)c(C(=O)OCC)n2ccccc12 | 93 | 70 |
| COc1ccc(OC)c(CC2c3ccc(Br)c(O)c3CCN2C)c1.Cl (centres undefined) | 98 | 97 |
| Cc1ccc(Cc2cccc3nc(N)nc(N)c23)cc1 | 92 | 0 |
| Cc1[nH]c(C)c(-c2ccc(Oc3ccc(F)cc3)cc2)c(=O)c1Br | 100 | 98 |
| CCCCCCCc1c(C)[nH]c2ccc(F)cc2c1=O | 98 | 96 |
| COc1ccc2c(c1CNCCCCCCNCc1c(OC)ccc3c1CCCC3)CCCC2 | 94 | 7 |
| CCOc1cc(Cc2cnc(N)nc2N)ccc1OC.Cl | 88 | 0 |
| CCCCNCc1cc(Cl)c2ccccc2c1O.Cl | 100 | 100 |
| CCOc1cc(Cc2cnc(N)nc2N)cc(Br)c1OC | 83 | 3 |
| CC(CNC(=N)c1cccc(C(=N)NCC(C)Oc2cccc(C3CCCCC3)c2)n1)Oc1cccc(C2CCCCC2)c1.Cl (centres undefined) | 90 | 31 |

| Compound | Inhibition (Plasmodium falciparum [1]) [%] | Inhibition (Plasmodium falciparum [2]) [%] |
| --- | --- | --- |
| CCN(CC)CCCN(CCCN(CC)CC)c1cc(C)nc(Nc2ccc(Br)cc2)n1.Cl | 100 | 40 |
| CC(C)(C)c1ccc(Cc2cccc3nc(N)nc(N)c23)cc1 | 100 | 51 |
| CCCc1cc(Cc2cnc(N)nc2N)c2cccnc2c1OC | 98 | 3 |
| Cc1nc(C)c(-c2ccc(Oc3cccc(OC(F)(F)F)c3)cc2)c(O)c1Cl | 97 | 97 |
| COc1ccc2c(OC)cccc2c1CNCCCCCCNCc1c(OC)ccc2c(OC)cccc12.CS(=O)(=O)O | 92 | 28 |
| Cc1cc(=O)c(-c2ccc(Oc3ccc(OC(F)(F)F)cc3)cc2)c(C)[nH]1 | 93 | 61 |
| Cc1ccc2ccncc2c1N | 96 | 4 |
| Cl.c1ccc(CN2CCN(CCCCNc3c4ccccc4nc4ccccc34)CC2)cc1 | 100 | 100 |
| CCCCN(CCCC)CCCN(CCCN(CCCC)CCCC)c1cc(C)nc(Nc2ccc(Cl)cc2)n1.O=C(O)C(=O)O | 100 | 99 |
| CCN(Cc1cccc2ccccc12)c1ccc2nc(N)nc(N)c2c1.Cl | 100 | 100 |
| COc1cccc(Cn2ccc3c4c(N)nc(N)nc4ccc32)c1 | 99 | 96 |
| Nc1nc(N)c2c(ccc3c2ccn3Cc2cccc(F)c2)n1 | 100 | 99 |
| CCCc1ccc(Cc2cnc3nc(N)nc(N)c3c2C)cc1 | 98 | 0 |
| CC(=O)Nc1ccc(OCCCCCOc2ccc(NC(C)=O)cc2Cl)c(Cl)c1 | 93 | 0 |
| CCCCCCCCCC(=O)NCC1CC(Br)=NO1 (centres undefined) | 87 | 42 |
| Cc1nc(C)c(-c2ccc(Oc3cc(Cl)cc(Cl)c3)cc2)c(O)c1Cl | 96 | 96 |
| Nc1ncc(-c2ccc(Br)cc2)c(N)n1 | 89 | 0 |
| Cc1nc(C)c(-c2ccc(Oc3ccc([S+](C)[O-])cc3)cc2)c(O)c1Br (centres undefined) | 91 | 64 |
| Cl.Nc1nc(N)c2c(ccc3nn(Cc4ccccc4)cc32)n1 | 97 | 88 |
| CCc1nc(N)nc(N)c1-c1ccc2c(c1)CCCC2 | 95 | 0 |
| CCNC(=O)CCc1cccc(Br)c1 | 89 | 54 |
